# “And” between values parts separate entries of the source, which are not always exact repeats. Equal entries are not always repeated. The campaign covered roughly 110,000 compounds. About 730 (0.66%) were called active. The sample as a whole holds a higher share of actives than the screen did. A number with no mark means an inactive call. Cut-off read from the data, not from the text of the source: active = inhibition above about 50%; inconclusive = no clear call, values can overlap the other calls; inactive = below that.
# Target: Tyrosine-protein phosphatase non-receptor type 7 (Homo sapiens) (UniProt P35236)
# Assay: HePTP tyrosine phosphatase activity blockers – biochemical, absorbance, leukemia target, primary screen (AID 521);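 note: plate controls were vehicle for no effect and reference inhibitor for full effect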
# Conditions: recombinant HePTP phosphatase activity, OD absorbance; at 20 µM; stronger effect = higher value
# Sequence of Tyrosine-protein phosphatase non-receptor type 7 (Homo sapiens) (P35236 whole entry, looked up): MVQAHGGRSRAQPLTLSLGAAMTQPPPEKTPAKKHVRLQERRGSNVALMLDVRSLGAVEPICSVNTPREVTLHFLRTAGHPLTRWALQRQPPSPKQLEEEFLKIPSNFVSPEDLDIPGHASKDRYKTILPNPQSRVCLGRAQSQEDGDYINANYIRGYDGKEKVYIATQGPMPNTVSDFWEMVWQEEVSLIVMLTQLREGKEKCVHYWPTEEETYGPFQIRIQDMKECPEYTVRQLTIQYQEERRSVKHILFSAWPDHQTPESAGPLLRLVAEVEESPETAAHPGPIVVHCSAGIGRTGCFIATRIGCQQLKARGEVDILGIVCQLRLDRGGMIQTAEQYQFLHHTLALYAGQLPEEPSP
row,SMILES,inhibition
1,Cc1ccc(-c2cc(C(=O)Nc3ccccc3)c3ccccc3n2)cc1,9.3%
2,O=C1C2C3CC4C2C(=O)C2(c5ccccc5)C1C3C42 (stereo unspecified),-6.6%
3,O=C(N=Nc1c(O)[nH]c2ccc([N+](=O)[O-])cc12)c1cccc(Br)c1,56.4% (active)
4,O=C(O)c1cccc(N2C(=O)c3ccc4c5c(ccc(c35)C2=O)CC4)c1,103% (active)
5,CCOc1cc(C(=O)Nc2cccc(F)c2)cc(OCC)c1OCC,104% (active)
6,O=C(Nc1cccc(I)c1)c1ccc2c(c1)C(=O)N(CC1CCCO1)C2=O (stereo unspecified),6.2%
7,CCOC(=O)COc1ccc(/C=C2/NC(=S)NC2=O)cc1OC,4.1%
8,CCOc1ccccc1C(=O)Nc1ccc(Cl)cc1[N+](=O)[O-],-5.6%
9,CCCCOC(=O)Nc1nnc(-c2ccco2)s1,-8.6%
10,CC1(C)Cc2ccccc2C(N/N=C/c2c(O)ccc3ccccc23)=N1,5%
11,O=C1NC(=S)N/C1=C/c1ccc(-c2cccc(Br)c2)o1,3.7%
12,CCc1ccc(N2C(=O)NC(=O)/C(=C\c3cc(Cl)c(O)c(Cl)c3)C2=O)cc1,2.7%
13,CCOc1ccc(NC(=S)NC(NC(=O)c2cccc(C)c2)C(Cl)(Cl)Cl)cc1 (stereo unspecified),4.6%
14,COc1ccc(C(=O)Nc2nc3ccc(C)cc3s2)cc1Br,4.5%
15,Cc1ccc(-c2ccc(/C=C3\Sc4ccccc4C3=O)o2)c([N+](=O)[O-])c1,-1.6%
16,Cc1ccccc1NC(=O)c1cnn(-c2ccccc2)c1NC(=O)c1ccco1,7.2%
17,N#C/C(=C/c1cc(Cl)c(O)c(Cl)c1)C(=O)Nc1cccc(Br)c1,102% (active)
18,COc1ccccc1C1SCCN1S(=O)(=O)c1ccc(-c2ccccc2)cc1 (stereo unspecified),7.9%
19,O=C1NC(c2ccc(Br)cc2)=N/C1=C/c1ccccc1,-7.8%
20,CCOc1cc(C(=O)Nc2ncccn2)cc(OCC)c1OCC,-0.3% and 8.9%
21,Cc1cccc(N2CCN(C(=O)C(Cl)(Cl)Cl)CC2)c1C,5.3%
22,Cc1cccc(N2C(=O)S/C(=C/c3ccc(N(C)C)cc3)C2=O)c1,-1.4%
23,N/C(=C\C(=O)/C=C\c1ccccc1)C(Cl)(Cl)Cl,-0.8%

row,SMILES,inhibition
1,COc1cc(/C=C2/SC(=S)N(C)C2=O)cc([N+](=O)[O-])c1O,6.6%
2,O=C(NC(NC(=S)Nc1ccc(I)cc1)C(Cl)(Cl)Cl)c1cccc([N+](=O)[O-])c1 (stereo unspecified),-2.4%
3,O=[N+]([O-])c1ccc(C=NC23CN4CN(CN(C4)C2)C3)s1,4.4%
4,ONC(=Nc1ccc2c(c1)OCO2)C(=Nc1ccc2c(c1)OCO2)NO,-7.5%
5,COc1cc(C(=O)N2CCC(Cc3ccccc3)CC2)c([N+](=O)[O-])cc1OC,-4.3%
6,O=C(Nc1cccc(NC(=O)c2ccc(Cl)cc2Cl)c1)c1ccc(-c2ccc([N+](=O)[O-])cc2)o1,5.5%
7,O=C1NN(c2ccccc2)C(=O)/C1=C/c1ccc(-c2cccc(C(=O)O)c2)o1,18.1%
8,CCOc1cc(/C=N/NC(=O)CC2C(=O)NN=C2C)ccc1O (stereo unspecified),-5.5%
9,CC(C)(C)c1ccc(OCC(=O)Nc2cccc(NC(=O)c3ccccc3)c2)cc1,-1.7%
10,Cn1cnnc1Sc1nc2c(c(=O)n(C)c(=O)n2C)n1Cc1ccc(F)cc1,-3.2%
11,Cc1c(Br)c(=O)[nH]c(=O)n1Cc1ccccc1,0.2%
12,CCOc1ccc(-c2cc(C(=O)Nc3cccc([N+](=O)[O-])c3)c3ccccc3n2)cc1,11.5%
13,NC(=S)N/N=C(/Cc1ccccc1)c1ccc(-c2ccccc2)cc1,6.5%
14,COc1cc(/C=C2\C(=O)NC(=S)N(c3cccc(Br)c3)C2=O)c([N+](=O)[O-])cc1OC,102% (active)
15,COc1cccc(/C=C(/C#N)C(=O)Nc2ccc(F)cc2)c1O,9.6%
16,CCOc1ccc(C(=O)Nc2ccc(O)c(-c3nc4ccccc4o3)c2)cc1[N+](=O)[O-],7.1%
17,O=C(Nc1ccc(I)cc1)c1ccc2nccnc2c1,8.3%
18,COC(=O)CCN(C(=O)c1ccc(F)cc1)c1ccccn1,-21.6%
19,O=C(Nc1cccc(O)c1)c1cc2nc(-c3ccc(F)cc3)cc(C(F)(F)F)n2n1,4.4%
20,COc1ccc(/C=C2/SC(=S)NC2=O)cc1I,7.7%
21,Cc1ccc(NC(=O)c2cc(-c3ccc(C)o3)nc3ccccc23)nc1,2.7%
22,CC(=O)NC1=NC(=O)/C(=C\c2ccc(-c3cc([N+](=O)[O-])ccc3C)o2)S1,-13.7%
23,COc1ccc(NC(=O)c2cccc(F)c2)cc1OC,9.7%

row,SMILES,inhibition
1,O=C1CC(N2CCN(c3ccccc3F)CC2)C(=O)N1c1cccc(Cl)c1 (stereo unspecified),5.6%
2,COc1ccc2nc(C)c(CCC(C)=O)c(Cl)c2c1,6.4%
3,O=C(O)CCCCCCCCCCN1C(=O)/C(=C/c2ccc(Br)cc2)SC1=S,70.7% (active)
4,CCOC(=O)c1c(Nc2ccc(C)cc2)csc1C,5.4%
5,Cc1cc(NCCN2CCCCCC2)n2c(nc3ccccc32)c1C#N,-9.3%
6,O=C(CCCN1C(=O)/C(=C/c2ccccc2)SC1=S)Nc1ccccc1C(=O)O,10.4%
7,O=C(Nc1nccs1)C(c1ccccc1)c1ccccc1,-5.8%
8,Cc1ccc(C(=O)Nc2ccccc2C(=O)NC2CCCCCC2)cc1,2.4%
9,CCOc1ccccc1NC(=O)c1c(NC(=O)c2cccs2)sc2c1CCC(C)C2 (stereo unspecified),74.5% (active)
10,COc1cc(C(C)=O)ccc1OC(=O)CN1C(=O)c2ccccc2C1=O,-2.9%
11,Cc1[nH]n(-c2ccccc2)c(=O)c1C(c1ccc(C(F)(F)F)cc1)c1c(C)[nH]n(-c2ccccc2)c1=O,104% (active)
12,Cc1ccc(N(Cc2ccc(C(=O)N3CCCCC3)cc2)S(C)(=O)=O)cc1C,13.9%
13,COc1cc2c(cc1C)/C(=N/OC(=O)c1ccc(OC)c([N+](=O)[O-])c1)CCC2,-10.5%
14,COc1cc(OC)cc(C(=O)N/N=C(\C)CC(=O)Nc2ccccc2-c2ccccc2)c1,-23.1%
15,Cc1ccc(-c2cc(C(=O)N3CCCCCC3)c3ccccc3n2)o1,78.1% (active)
16,O=C(Nc1ccc(OC(F)(F)F)cc1)c1cnn2c(C(F)(F)F)cc(-c3ccco3)nc12,0.1%
17,Cc1ccc(NC(=O)c2cnn(-c3ccccc3)c2NC(=O)c2ccccc2Cl)cc1C,103% (active)
18,COC(=O)c1sc(NC(=O)C2CCCCC2)c(C#N)c1C,103% (active)
19,CCCCOc1ccc(C(=O)NCc2ccco2)cc1,6%
20,CC(C)=CC1C(C(=O)Nc2ccc(C)cn2)C1(C)C (stereo unspecified),-10.2%
21,CSc1ccc(-c2c(C#N)c(N)nc3c2c(C)nn3-c2ccccc2)cc1,2.8%
22,COc1cc2c(cc1NC(=O)c1c(-c3c(F)cccc3Cl)noc1C)oc1ccccc12,-5.8%
23,COC(=O)c1sc(NC(=O)C(Sc2ccccc2)c2ccccc2)c(C#N)c1C (stereo unspecified),10.9%

row,SMILES,inhibition
1,COc1ccc([N+](=O)[O-])cc1-c1ccc(/C=C(\C#N)c2nc3ccc(C)cc3[nH]2)o1,103% (active)
2,CC(=O)C1=C(O)C(=O)N(CCN2CCNCC2)C1c1ccc(C)cc1 (stereo unspecified),6%
3,Cc1ccc(N2C(=O)NC(=O)/C(=C\c3cccc(C)c3)C2=O)cc1,4.7%
4,Cc1oc2ccccc2c1/C=N/n1cnc2sc3c(c2c1=O)CCCC3,-2.6%
5,COc1cc(/C=C2\SC(=S)NC2=O)cc(Br)c1OCc1c(C)no[n+]1[O-],-10.3%
6,COc1ccc(-c2nnc(SCC(=O)NN)n2-c2ccccc2)cc1,-0.1%
7,CCCOC(=O)Nc1sc2c(c1C(=O)OCC)CCC2,-6.2%
8,COc1ccc2ccccc2c1/C=N/NC(=O)c1cc(C)[nH]n1,0.2%
9,CCOc1ccccc1NC(=O)c1c(NC(=O)c2ccco2)sc2c1CCC(C)C2 (stereo unspecified),4.6%
10,O=C(N=Nc1c(O)[nH]c2ccc(F)cc12)c1ccccc1O,-14.6%
11,Nc1nonc1C(=O)N=Nc1c(O)[nH]c2ccccc12,-0.8%
12,O=C(NC(=O)c1ccccn1)NC(c1ccccc1)c1ccccc1,-13% and 2.8%
13,CC(C)(C)CC(C)(C)NC(=O)CSc1nc2ccccc2s1,5.4%
14,O=c1oc2c3c4c(cc2cc1CCO)CCCN4CCC3,11.1%
15,Cc1cc(N2C(=O)NC(=O)/C(=C\c3cn(C)c4ccccc34)C2=O)ccc1Br,4.9%
16,CN1CN=C2SC3(COC(c4cccc(Br)c4)OC3)C(=O)N2C1 (stereo unspecified),-17.5%
17,COC(=O)c1cc(S(=O)(=O)N2CCOCC2)ccc1Cl,-0.5%
18,O=C(CN1C(=O)/C(=C/c2ccccc2F)SC1=S)Nc1ccccc1F,-14.9%
19,CC1(C)c2ccccc2N(CCO)C12C=Cc1cc([N+](=O)[O-])ccc1O2 (stereo unspecified),0.7%
20,CCOCC(=O)Nc1sc2c(c1C(=O)OCC)CCCC2,3.2%
21,Cc1cc(C)cc(NC(=O)CN2C(=O)c3ccccc3C2=O)c1,4.6%
22,Cc1[nH]n(-c2ccccc2)c(=O)c1C(=O)C(F)(F)F,3.1%

# From PubChem BioAssay AID521 (Sanford-Burnham Center for Chemical Genomics, 2006)
